# Experimental data published in PMC7862700, “An all-to-all approach to the identification of sequence-specific readers for epigenetic DNA modifications on cytosine”.
# Key:
# Experiment in all cases: DAPPL (digital affinity profiling via proximity ligation, sequencing); 10 mM Tris-HCl pH 7.5, 50 mM NaCl, 1 mM DTT, 4% glycerol, room temperature, 30 min; GST-TFs on glutathione beads, 16-mer random dsDNA library, 0.1% formaldehyde crosslink after washing; high values mean tight binding
# FLI1 = target: T1, FLI1 (Homo sapiens, UniProt Q01543 1-452); settings: protein: recombinant; tags: N-terminal GST; dsDNA, one strand shown
# T1 sequence: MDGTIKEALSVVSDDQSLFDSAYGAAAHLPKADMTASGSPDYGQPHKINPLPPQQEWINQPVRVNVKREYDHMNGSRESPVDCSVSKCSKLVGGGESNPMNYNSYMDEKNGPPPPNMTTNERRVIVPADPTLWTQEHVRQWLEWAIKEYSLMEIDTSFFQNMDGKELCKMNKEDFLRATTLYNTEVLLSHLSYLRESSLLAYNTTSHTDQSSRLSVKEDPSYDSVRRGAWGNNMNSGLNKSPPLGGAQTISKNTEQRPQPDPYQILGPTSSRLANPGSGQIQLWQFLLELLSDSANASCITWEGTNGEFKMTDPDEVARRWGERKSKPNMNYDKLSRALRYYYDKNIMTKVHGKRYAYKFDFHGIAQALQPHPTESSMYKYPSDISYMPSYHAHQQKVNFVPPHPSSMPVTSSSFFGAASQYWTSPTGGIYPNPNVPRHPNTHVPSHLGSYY
# In short: (§1)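 Human transcription factors fused to GST were expressed in yeast, captured on glutathione beads, given DNA barcodes and pooled with a GST-only negative control. Pools were incubated with 200 nmole of a 16-mer random double-stranded DNA library in Tris/NaCl/DTT/glycerol buffer at room temperature for 30 min. They were then washed, crosslinked with 0.1% formaldehyde, proximity-ligated (BsaI/T4 ligase, 1 h, 37 °C), PCR-amplified and sequenced on an Illumina NextSeq500. Binding signal is each 6-mer's read frequency for a factor divided by its frequency for the GST control.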
# ELK1 = target: T2, ELK1 (Homo sapiens, UniProt P19419 1-428); settings: protein: recombinant; tags: N-terminal GST; dsDNA, one strand shown
# T2 sequence: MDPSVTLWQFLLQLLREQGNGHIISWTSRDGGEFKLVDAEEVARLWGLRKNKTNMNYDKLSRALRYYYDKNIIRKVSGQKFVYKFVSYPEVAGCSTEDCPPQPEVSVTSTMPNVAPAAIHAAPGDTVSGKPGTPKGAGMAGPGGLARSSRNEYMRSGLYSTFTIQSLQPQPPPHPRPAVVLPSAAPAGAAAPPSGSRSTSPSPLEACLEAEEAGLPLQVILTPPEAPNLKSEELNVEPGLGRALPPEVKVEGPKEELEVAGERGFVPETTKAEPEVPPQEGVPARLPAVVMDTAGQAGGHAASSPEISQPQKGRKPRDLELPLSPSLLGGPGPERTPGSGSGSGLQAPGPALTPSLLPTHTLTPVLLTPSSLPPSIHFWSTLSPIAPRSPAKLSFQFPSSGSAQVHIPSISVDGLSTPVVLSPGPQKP
# In short: as §1
# GABPA = target: T3, GABPA (Homo sapiens, UniProt Q06546 1-454); settings: protein: recombinant; tags: N-terminal GST; dsDNA, one strand shown
# T3 sequence: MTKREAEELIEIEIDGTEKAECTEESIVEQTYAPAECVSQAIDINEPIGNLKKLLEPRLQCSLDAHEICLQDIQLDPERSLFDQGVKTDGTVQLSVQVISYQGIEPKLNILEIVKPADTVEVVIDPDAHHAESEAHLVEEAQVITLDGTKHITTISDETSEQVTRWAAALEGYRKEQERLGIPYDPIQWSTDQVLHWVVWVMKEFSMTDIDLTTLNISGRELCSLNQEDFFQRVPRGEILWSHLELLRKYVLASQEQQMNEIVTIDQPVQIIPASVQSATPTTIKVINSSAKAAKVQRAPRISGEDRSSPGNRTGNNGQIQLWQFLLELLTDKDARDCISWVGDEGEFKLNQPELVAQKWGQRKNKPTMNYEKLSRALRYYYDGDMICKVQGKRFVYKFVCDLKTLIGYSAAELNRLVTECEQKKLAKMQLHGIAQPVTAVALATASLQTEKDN
# In short: as §1
# ERG = target: T4, ERG (Homo sapiens, UniProt P11308 1-479); settings: protein: recombinant; tags: N-terminal GST; dsDNA, one strand shown
# T4 sequence: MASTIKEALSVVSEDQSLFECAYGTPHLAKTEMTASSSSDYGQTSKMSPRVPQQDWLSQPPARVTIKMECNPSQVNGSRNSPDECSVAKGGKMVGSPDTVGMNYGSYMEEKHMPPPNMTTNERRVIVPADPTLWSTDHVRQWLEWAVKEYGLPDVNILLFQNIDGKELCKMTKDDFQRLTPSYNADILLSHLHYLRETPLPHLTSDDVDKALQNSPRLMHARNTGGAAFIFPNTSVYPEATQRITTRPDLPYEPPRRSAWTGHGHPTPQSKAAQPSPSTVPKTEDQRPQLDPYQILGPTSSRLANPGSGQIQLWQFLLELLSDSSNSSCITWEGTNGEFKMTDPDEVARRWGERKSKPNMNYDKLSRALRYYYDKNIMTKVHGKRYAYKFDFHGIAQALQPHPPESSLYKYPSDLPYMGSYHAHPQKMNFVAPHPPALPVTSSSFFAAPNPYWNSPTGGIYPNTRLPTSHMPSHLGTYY
# In short: as §1
# ELF1 = ELF1 (Homo sapiens, UniProt P32519 1-619); settings: protein: recombinant; tags: N-terminal GST; dsDNA, one strand shown
# In short: as §1
# EHF = target: T5, EHF (Homo sapiens, UniProt Q9NZC4 1-300); settings: protein: recombinant; tags: N-terminal GST; dsDNA, one strand shown
# T5 sequence: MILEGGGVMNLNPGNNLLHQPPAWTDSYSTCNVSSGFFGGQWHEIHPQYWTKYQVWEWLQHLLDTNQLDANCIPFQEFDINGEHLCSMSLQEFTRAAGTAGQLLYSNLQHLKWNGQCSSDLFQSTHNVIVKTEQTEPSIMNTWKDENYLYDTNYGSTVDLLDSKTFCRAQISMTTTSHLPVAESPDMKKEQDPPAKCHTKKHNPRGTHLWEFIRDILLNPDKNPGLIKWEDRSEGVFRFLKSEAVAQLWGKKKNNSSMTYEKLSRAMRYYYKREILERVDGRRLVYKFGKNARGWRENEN
# In short: as §1
# SPI1 = SPI1 (Homo sapiens, UniProt P17947 1-270); settings: protein: recombinant; tags: N-terminal GST; dsDNA, one strand shown
# In short: as §1
# SPIB = SPIB (Homo sapiens, UniProt Q01892 1-262); settings: protein: recombinant; tags: N-terminal GST; dsDNA, one strand shown
# In short: as §1
# ELK3 = target: T6, ELK3 (Homo sapiens, UniProt P41970 1-407); settings: protein: recombinant; tags: N-terminal GST; dsDNA, one strand shown
# T6 sequence: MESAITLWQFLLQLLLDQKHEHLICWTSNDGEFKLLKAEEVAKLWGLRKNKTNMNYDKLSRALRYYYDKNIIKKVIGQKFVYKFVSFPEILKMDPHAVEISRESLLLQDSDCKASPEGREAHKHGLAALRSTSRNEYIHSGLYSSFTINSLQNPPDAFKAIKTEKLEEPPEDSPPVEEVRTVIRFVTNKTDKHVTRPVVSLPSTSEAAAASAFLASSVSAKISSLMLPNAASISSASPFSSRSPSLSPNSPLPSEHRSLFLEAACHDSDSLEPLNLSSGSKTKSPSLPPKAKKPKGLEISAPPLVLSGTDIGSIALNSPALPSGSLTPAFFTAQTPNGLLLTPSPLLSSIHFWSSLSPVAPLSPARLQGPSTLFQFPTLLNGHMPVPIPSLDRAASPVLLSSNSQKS
# In short: as §1
# FEV = target: T7, FEV (Homo sapiens, UniProt Q99581 1-238); settings: protein: recombinant; tags: N-terminal GST; dsDNA, one strand shown
# T7 sequence: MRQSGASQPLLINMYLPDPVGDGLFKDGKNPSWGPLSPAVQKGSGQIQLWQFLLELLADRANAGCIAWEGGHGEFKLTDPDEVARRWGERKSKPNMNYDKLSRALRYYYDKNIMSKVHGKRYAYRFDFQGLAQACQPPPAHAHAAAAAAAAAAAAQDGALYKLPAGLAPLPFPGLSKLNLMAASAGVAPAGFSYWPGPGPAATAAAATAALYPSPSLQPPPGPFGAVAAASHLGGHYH
# In short: as §1
# ETV5 = ETV5 (Homo sapiens, UniProt P41161 1-510); settings: protein: recombinant; tags: N-terminal GST; dsDNA, one strand shown
# In short: as §1
# HSF1 = HSF1 (Homo sapiens, UniProt Q00613 1-529); settings: protein: recombinant; tags: N-terminal GST; chain copies: 3; dsDNA, one strand shown
# In short: as §1
# SPIC = target: T8, SPIC (Homo sapiens, UniProt Q8N5J4 1-248); settings: protein: recombinant; tags: N-terminal GST; dsDNA, one strand shown
# T8 sequence: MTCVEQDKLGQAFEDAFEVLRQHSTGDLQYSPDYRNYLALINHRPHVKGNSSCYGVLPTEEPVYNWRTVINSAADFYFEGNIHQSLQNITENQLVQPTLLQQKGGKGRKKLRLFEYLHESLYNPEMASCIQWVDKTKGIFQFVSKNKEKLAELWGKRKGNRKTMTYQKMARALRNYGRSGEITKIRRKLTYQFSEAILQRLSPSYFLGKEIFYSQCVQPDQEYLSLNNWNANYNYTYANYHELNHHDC
# In short: as §1
# ELF4 = ELF4 (Homo sapiens, UniProt Q99607 1-663); settings: protein: recombinant; tags: N-terminal GST; dsDNA, one strand shown
# In short: as §1
# ELK4 = target: T9, ELK4 (Homo sapiens, UniProt P28324-2 1-405); settings: protein: recombinant; tags: N-terminal GST; dsDNA, one strand shown
# T9 sequence: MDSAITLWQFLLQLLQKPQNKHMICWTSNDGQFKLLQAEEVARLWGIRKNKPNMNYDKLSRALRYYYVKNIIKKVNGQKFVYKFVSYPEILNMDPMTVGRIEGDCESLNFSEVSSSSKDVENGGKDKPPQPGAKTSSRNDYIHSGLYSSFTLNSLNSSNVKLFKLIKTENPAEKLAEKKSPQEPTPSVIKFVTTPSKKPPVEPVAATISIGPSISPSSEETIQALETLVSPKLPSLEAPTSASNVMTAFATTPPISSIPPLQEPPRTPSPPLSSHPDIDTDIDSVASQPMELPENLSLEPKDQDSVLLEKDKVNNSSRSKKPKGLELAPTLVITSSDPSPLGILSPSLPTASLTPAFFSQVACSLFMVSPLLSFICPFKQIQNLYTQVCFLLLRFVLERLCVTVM
# In short: as §1
# ETV2 = target: T10, ETV2 (Homo sapiens, UniProt O00321 1-342); settings: protein: recombinant; tags: N-terminal GST; dsDNA, one strand shown
# T10 sequence: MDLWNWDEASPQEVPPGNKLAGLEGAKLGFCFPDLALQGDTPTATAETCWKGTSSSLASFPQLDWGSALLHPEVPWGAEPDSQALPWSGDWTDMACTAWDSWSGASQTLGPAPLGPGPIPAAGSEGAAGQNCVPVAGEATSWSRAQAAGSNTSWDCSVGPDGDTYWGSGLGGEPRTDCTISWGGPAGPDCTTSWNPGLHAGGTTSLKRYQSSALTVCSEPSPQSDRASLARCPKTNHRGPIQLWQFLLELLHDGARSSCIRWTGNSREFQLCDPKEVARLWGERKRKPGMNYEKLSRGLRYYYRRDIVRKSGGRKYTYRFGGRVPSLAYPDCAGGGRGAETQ
# In short: as §1
# ELF3 = target: T11, ELF3 (Homo sapiens, UniProt P78545 1-371); settings: protein: recombinant; tags: N-terminal GST; dsDNA, one strand shown
# T11 sequence: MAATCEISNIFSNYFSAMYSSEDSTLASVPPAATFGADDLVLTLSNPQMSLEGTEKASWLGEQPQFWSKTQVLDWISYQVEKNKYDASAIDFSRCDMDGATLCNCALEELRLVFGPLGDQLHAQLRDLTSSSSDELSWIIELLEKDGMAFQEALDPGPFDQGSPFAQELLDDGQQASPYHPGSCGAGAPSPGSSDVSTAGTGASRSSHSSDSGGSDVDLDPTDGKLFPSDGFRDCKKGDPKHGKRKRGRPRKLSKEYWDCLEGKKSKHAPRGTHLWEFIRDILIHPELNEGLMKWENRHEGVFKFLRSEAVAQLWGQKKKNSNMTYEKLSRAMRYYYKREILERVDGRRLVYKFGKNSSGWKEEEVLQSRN
# In short: as §1
# CRX = CRX (Homo sapiens, UniProt O43186 1-299); settings: protein: recombinant; tags: N-terminal GST; dsDNA, one strand shown
# In short: as §1
# ETV1 = ETV1 (Homo sapiens, UniProt P50549 1-477); settings: protein: recombinant; tags: N-terminal GST; dsDNA, one strand shown
# In short: as §1
# SPIB, sequence (Q01892 whole entry): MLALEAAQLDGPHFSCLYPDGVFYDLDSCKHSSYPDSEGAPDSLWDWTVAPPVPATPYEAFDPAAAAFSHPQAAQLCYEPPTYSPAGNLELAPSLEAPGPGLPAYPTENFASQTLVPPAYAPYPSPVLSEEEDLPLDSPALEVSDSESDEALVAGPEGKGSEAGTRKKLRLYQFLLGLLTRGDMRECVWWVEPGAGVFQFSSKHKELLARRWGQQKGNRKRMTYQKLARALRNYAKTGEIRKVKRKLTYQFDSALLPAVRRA
# ETV5, sequence (P41161 whole entry): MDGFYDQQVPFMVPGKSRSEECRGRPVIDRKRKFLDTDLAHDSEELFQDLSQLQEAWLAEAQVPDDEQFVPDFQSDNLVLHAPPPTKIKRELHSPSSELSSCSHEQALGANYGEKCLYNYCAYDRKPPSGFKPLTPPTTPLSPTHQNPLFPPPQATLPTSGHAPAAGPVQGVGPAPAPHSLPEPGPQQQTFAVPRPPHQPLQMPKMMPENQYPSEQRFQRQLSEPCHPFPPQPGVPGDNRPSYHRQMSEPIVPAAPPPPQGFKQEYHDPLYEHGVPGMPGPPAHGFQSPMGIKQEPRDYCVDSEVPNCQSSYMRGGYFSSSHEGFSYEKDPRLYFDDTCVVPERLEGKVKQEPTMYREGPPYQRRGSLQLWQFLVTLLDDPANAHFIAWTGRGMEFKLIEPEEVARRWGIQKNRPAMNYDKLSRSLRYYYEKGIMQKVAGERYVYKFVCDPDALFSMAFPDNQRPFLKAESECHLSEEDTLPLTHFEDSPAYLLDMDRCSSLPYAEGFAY
# HSF1, sequence (Q00613 whole entry): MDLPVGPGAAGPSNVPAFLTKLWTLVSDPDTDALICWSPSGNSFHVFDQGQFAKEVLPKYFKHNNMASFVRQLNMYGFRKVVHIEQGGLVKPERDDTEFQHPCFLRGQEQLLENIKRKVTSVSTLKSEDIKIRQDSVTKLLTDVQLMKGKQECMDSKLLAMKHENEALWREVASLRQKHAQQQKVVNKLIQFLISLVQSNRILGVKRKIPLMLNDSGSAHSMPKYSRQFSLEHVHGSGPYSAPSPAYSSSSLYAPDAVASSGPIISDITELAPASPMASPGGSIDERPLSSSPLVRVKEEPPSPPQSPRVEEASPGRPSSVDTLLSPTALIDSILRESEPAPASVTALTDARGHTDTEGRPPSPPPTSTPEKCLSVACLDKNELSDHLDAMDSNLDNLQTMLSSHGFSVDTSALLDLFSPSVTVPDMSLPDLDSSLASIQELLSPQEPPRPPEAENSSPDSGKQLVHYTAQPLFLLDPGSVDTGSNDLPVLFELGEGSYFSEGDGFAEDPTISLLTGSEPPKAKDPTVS
# ETV1, sequence (P50549 whole entry): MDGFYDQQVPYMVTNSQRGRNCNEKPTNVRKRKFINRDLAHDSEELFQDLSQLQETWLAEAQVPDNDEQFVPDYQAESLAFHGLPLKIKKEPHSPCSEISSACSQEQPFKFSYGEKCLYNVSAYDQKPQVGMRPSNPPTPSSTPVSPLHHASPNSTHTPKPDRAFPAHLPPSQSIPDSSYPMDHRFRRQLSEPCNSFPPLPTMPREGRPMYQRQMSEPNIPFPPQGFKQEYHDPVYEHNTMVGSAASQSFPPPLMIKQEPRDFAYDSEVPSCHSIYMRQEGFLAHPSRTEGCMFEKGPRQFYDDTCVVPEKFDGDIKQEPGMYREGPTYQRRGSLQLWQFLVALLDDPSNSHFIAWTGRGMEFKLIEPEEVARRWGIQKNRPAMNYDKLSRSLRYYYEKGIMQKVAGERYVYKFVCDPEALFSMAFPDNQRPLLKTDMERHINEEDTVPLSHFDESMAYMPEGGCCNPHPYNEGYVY
# CRX, sequence (O43186 whole entry): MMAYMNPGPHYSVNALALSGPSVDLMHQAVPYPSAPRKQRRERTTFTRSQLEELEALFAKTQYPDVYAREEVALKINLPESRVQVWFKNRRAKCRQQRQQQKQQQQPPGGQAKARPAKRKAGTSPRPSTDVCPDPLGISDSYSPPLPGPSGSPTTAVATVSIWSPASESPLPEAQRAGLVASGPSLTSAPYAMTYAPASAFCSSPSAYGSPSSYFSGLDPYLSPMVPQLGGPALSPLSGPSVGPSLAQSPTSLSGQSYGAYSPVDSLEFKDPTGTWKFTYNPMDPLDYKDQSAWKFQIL
# ELF4, sequence (Q99607 whole entry): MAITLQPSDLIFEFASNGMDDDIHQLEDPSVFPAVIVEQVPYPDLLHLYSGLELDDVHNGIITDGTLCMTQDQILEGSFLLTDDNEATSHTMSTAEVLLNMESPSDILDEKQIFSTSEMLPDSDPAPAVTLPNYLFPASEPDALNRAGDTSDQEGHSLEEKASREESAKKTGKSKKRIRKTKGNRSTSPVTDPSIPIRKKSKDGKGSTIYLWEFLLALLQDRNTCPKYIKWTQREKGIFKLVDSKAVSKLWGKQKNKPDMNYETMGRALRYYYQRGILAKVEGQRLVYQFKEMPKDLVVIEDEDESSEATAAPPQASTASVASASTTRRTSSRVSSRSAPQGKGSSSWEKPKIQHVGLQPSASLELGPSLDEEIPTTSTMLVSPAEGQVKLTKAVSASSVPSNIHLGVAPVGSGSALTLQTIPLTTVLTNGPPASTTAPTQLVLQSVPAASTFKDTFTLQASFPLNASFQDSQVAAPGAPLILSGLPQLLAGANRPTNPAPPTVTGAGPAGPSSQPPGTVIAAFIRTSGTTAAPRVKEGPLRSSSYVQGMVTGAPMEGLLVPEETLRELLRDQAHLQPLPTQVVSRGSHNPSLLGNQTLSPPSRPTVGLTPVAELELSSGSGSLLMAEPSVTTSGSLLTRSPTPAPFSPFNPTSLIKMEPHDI
# ELF1, sequence (P32519 whole entry): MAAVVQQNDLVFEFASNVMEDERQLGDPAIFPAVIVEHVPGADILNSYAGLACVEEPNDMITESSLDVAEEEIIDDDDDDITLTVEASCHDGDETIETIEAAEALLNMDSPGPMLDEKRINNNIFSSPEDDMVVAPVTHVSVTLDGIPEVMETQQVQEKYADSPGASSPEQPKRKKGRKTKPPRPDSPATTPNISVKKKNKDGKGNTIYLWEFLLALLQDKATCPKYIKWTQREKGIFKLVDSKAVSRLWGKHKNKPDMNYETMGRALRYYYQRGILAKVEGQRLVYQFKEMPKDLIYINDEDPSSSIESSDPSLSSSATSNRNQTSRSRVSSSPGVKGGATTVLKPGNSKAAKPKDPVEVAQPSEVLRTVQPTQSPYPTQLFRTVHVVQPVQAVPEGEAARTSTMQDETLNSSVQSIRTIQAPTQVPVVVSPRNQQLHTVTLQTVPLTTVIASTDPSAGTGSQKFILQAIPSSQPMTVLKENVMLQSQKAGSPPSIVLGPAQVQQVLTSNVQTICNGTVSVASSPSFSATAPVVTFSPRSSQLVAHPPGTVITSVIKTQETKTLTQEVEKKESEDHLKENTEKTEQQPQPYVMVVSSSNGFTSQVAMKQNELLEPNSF
sequence,measurement,setting,value
TTCACT,binding signal,FLI1,"1.22 fold enrichment (6-mer frequency, TF over GST control)"
same,binding signal,ELK1,"1.32 fold enrichment (6-mer frequency, TF over GST control)"
same,binding signal,GABPA,"1.33 fold enrichment (6-mer frequency, TF over GST control)"
same,binding signal,ERG,"1.36 fold enrichment (6-mer frequency, TF over GST control)"
same,binding signal,ELF1,"1.43 fold enrichment (6-mer frequency, TF over GST control)"
same,binding signal,EHF,"1.32 fold enrichment (6-mer frequency, TF over GST control)"
same,binding signal,SPI1,"1.33 fold enrichment (6-mer frequency, TF over GST control)"
same,binding signal,SPIB,"1.24 fold enrichment (6-mer frequency, TF over GST control)"
same,binding signal,ELK3,"1.37 fold enrichment (6-mer frequency, TF over GST control)"
same,binding signal,FEV,"1.4 fold enrichment (6-mer frequency, TF over GST control)"
same,binding signal,ETV5,"1.31 fold enrichment (6-mer frequency, TF over GST control)"
same,binding signal,HSF1,"1.13 fold enrichment (6-mer frequency, TF over GST control)"
same,binding signal,SPIC,"1.16 fold enrichment (6-mer frequency, TF over GST control)"
same,binding signal,ELF4,"1.34 fold enrichment (6-mer frequency, TF over GST control)"
same,binding signal,ELK4,"1.42 fold enrichment (6-mer frequency, TF over GST control)"
same,binding signal,ETV2,"1.39 fold enrichment (6-mer frequency, TF over GST control)"
same,binding signal,ELF3,"1.2 fold enrichment (6-mer frequency, TF over GST control)"
same,binding signal,CRX,"1.1 fold enrichment (6-mer frequency, TF over GST control)"
same,binding signal,ETV1,"1.33 fold enrichment (6-mer frequency, TF over GST control)"
